Pf growth 48h: P. falciparum growth inhibition at 48 hours (one generation) | P. falciparum luciferase growth in erythrocytes, 48 h | Potency, µM (top dose mostly 28.7 µM), for inactives: at the top dose activity change, negative = inhibition, most hits filed as inhibitors | 310,000 compounds, 5.9% hits | AID 504832; further: on the % scale 0 is the no-effect control and ±100 the full control effect
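A one-generation exposure of luciferase-tagged malaria parasites in RPMI 1640/Albumax erythrocyte culture, 37 C and 5% CO2. Inhibition is inferred from decreased luminescence after adding detection reagent.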
Vaccinia Venus: inhibitors of vaccinia virus (Venus reporter); Vaccinia virus Venus reporter expression, fluorescence; Potency, µM (series often up to 36.5 µM), for inactives: at the highest dose activity change, negative = inhibition, usual class: inhibitors; 330,000 compounds, 0.46% hits; AID 720580; calls by dose curve; tested in A549 cells; further: on the % scale 0 is the no-effect control and ±100 the full control effect; nearly all actives have a fitted effect of over 30% in size
NS1 function inh: blocks influenza NS1 protein function; AID 2326; 270,000 compounds, 0.4% hits; Potency, µM (doses to about 46.1 µM), for inactives: at the highest dose activity, positive = more growth; calls by dose curve; further: actives are rising curves; nearly all actives have a fitted effect of over 50% in size
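Recovery from NS1-induced slow growth read by OD600 in budding yeast switched to galactose assay medium (pH 6.0, -URA) at 1:100 dilution. Compound 23 nl per well; the matching strain lacking NS1 serves as control.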
VACV mCherry inh: inhibitors of vaccinia virus infection (mCherry reporter signal); Vaccinia virus mCherry reporter infection, fluorescence; Potency, µM (titrated, usually from 36.5 µM), without a hit: at the top dose activity change, negative = inhibition, usual class: inhibitors; 310,000 compounds, 0.63% hits; AID 720579; calls by dose curve; tested in A549 cells; further: on the % scale 0 is the no-effect control and ±100 the full control effect; nearly all actives have a fitted effect of over 35% in size
HCV inh: blocks hepatitis C virus; 340,000 compounds, 3.4% hits; Potency, µM (titrated, usually from 41.8 µM), for inactives: top-dose activity change, negative = inhibition, usual class: inhibitors; AID 651820; Huh7.5.1 HCVcc-Cre infection, luciferase reporter, 44 h; further: on the % scale 0 is the no-effect control and ±100 the full control effect
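1,000 cells/well; 4 h culture; + compound; + HCVcc-Cre (~0.5 moi); 44 h; luciferase substrate, RT 15 min; read 15 sec.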
Pf growth 96h: P. falciparum growth inhibition at 96 hour, primary screen for plastid delayed-death inhibitors; P. falciparum luciferase reporter growth, 96 h; Potency, µM (top dose mostly 28.7 µM), for the others: at the highest dose activity change, negative = inhibition, actives largely listed as inhibitors; 320,000 compounds, 6.9% hits; AID 504834; further: on the % scale 0 is the no-effect control and ±100 the full control effect
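Delayed-death screen, second-generation endpoint: infected erythrocytes, 2% hematocrit, 0.05% parasitemia final; 96 hours at 37 C, 5% CO2; luciferase detection reagent; luminescence decrease equals reduced growth.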
Numbers without * were called inactive; i = inactive; ? = inconclusive; . = no result given; [ ] = another dose, or the depositor's remark. Most compounds without a hit are left out; they make up all but 11% or so of the library. Unless noted, the call rests on the fitted dose curve; in most records, active means well fitted inhibition curve with a large enough effect; inconclusive means small, poorly fitted or top-dose-only effect, or another doubt; inactive means no such curve, though single readings can be large or run the other way. Potency means the concentration at half of the fitted maximal effect.

SMILES	Pf growth 48h	Vaccinia Venus	NS1 function inh	VACV mCherry inh	HCV inh	Pf growth 96h
COc1ccccc1C1C2=C(N=c3s/c(=C/c4cccc(OCC(=O)O)c4)c(=O)n31)c1ccccc1CC2 (configuration not stated)	10µM*	-9%	?	-14%	?	?
COc1ccc(N2CCN(Cc3cc4c(cc3O)CCC4)CC2)cc1	1.7µM*	.	8%	.	?	.
CC1CN(S(=O)(=O)c2cccc(-c3cn4cccnc4n3)c2)CC(C)O1 (configuration not stated)	7.4µM*	.	?	.	.	4%
COc1cc(/C=N/NC(=O)CCN2CCN(C(c3ccccc3)c3ccccc3)CC2)ccc1O	?	-29%	-2%	-30%	4.5µM*	12µM*
O=C(Nc1nc(-c2ccncc2)cs1)C1c2ccccc2Oc2ccccc21	?	-7%	-15%	-16%	?	?
COC(=O)[C@]1(CC(C)C)N[C@H](c2ccc(-c3cccc(Cl)c3)cc2)[C@@H]2C(=O)N(C)C(=O)[C@@H]21	2.6µM*	-25%	.	?	?	1.3µM*
CCc1ccc(OCC(=O)N/N=C(\C)c2ccc3c(c2)OCCO3)cc1	-4%	-14%	-15%	i	-4%	24%
Cc1csc(SCC(=O)Nc2cccc(S(=O)(=O)N3CCCC3)c2)n1	-19%	-8%	-2%	.	?	.
CC(C)(C=O)C1=CC(=O)c2ccccc2C1=O	?	-13%	1%	-27%	7.1µM*	?
CCn1c2ccccc2c2cc(NC(=O)c3ccc(C)c([N+](=O)[O-])c3)ccc21	-27%	2%	?	-2%	?	44%
Cc1nc2ccccc2c(=O)n1-c1ccccc1C(F)(F)F	?	-14%	0%	-5%	1%	?
CCn1c(=O)c(C(=O)Nc2ncccc2C)c(O)c2ccccc21	-12%	3%	-54%	i	10µM*	?
O=C(O)CC(NC(=O)C12CC3CC(CC(C3)C1)C2)c1cc([N+](=O)[O-])ccc1Cl (configuration not stated)	36%	-2%	.	4%	10%	?
O=C(NCCCNC(=O)c1ccccn1)c1ccc(Br)cc1	-14%	-13%	15%	i	2%	36%
COc1cc2c(cc1NC(=O)CSc1nnc(Cc3cccs3)n1Cc1ccco1)oc1ccccc12	.	.	15%	.	2µM*	?
CC1=NN(c2nc3ccccc3[nH]2)C(=O)C1Cc1ccccc1 (configuration not stated)	2.6µM*	-18%	-59%	-27%	3.5µM*	4.1µM*
COc1ccc(CN2CCN(S(=O)(=O)c3ccc(C)cc3)CC2)cc1OC	.	-13%	.	-20%	-11%	.
CSCC[C@H](NC(=O)[C@@H]1Cc2c([nH]c3ccccc23)C2c3ccccc3C(=O)N21)C(=O)NCC1CCCO1 (some centres not stated)	?	3%	-1%	-10%	0%	9.3µM*
N#CC1=C(N)OC2=C(C(=O)CCC2)C1c1ccc(OC(=O)N2CCOCC2)cc1 (configuration not stated)	-11%	-5%	-2%	-15%	7%	?
CCOc1ccc(CN(C)CC(O)COC(c2ccc(OC)cc2)c2ccc(OC)cc2)cc1 (configuration not stated)	10µM*	-21%	9%	-29%	11µM*	10µM*
COc1ccc(-c2nn(-c3ccccc3)cc2/C=C2/SC(=S)N(CCC(=O)O)C2=O)cc1	?	-14%	3%	i	36%	?
CC(C)C[C@H]1C(=O)N2CCC[C@H]2[C@]2(O)O[C@](NC(=O)C3C=C4c5cccc6[nH]c(Br)c(c56)C[C@H]4N(C)C3)(C(C)C)C(=O)N12 (some centres not stated)	.	-29%	.	-15%	?	.
O=C(NC1CCN(Cc2ccccc2)CC1)C1CCN(S(=O)(=O)c2ccc(Cl)cc2)CC1	?	-8%	2%	?	10µM*	?
CC(C)c1cccc(-c2ccc3c(c2)S(=O)(=O)c2cccc(C(=O)NCc4ccccc4Cl)c2C3=O)c1	.	13µM*	.	?	-4%	.
Cc1ccc(OCC(=O)N2c3ccccc3CC2C)c([N+](=O)[O-])n1 (configuration not stated)	-4%	-4%	.	i	?	-18%
SMILES	Pf growth 48h	Vaccinia Venus	NS1 function inh	VACV mCherry inh	HCV inh	Pf growth 96h
Cc1cccc(CN2CCN(c3ccccn3)CC2)c1	.	.	.	.	13%	.
Clc1ccc(/C(Cc2nc3ccccc3[nH]2)=N\Nc2ccccc2)cc1	?	-7%	-3%	?	11µM*	?
O=C(CN1C(=O)c2ccccc2S1(=O)=O)NCc1ccc2c(c1)OCO2	-5%	3%	8%	-15%	4%	9.3µM*
CCCOc1ccc(C(=O)N2CCN(c3ccc(NC(=O)CC)cc3Cl)CC2)cc1	6.6µM*	.	-33%	.	?	-4%
COc1ccc2c(c1)CCc1c(C(=O)Nc3c(C)nn(Cc4ccccc4)c3C)noc1-2	.	?	6%	?	8.9µM*	228%
Clc1ccc2c(c1)nc1n2CCCC1	12%	-13%	-6%	-4%	25µM*	0%
CC(=O)N1c2ccc(S(=O)(=O)N3CCC(C(=O)Nc4cc(C)cc(C)c4)CC3)cc2CC1C (configuration not stated)	?	.	28%	.	3%	?
O=C(NCCCN1CCOCC1)c1ccc2c(=O)n(Cc3ccccc3)c(=S)[nH]c2c1	-18%	1%	5%	-18%	?	?
CCN1C=C(Cc2ccccc2C)C2=C(C1)C(c1ccccc1C)C(C#N)=C(N)O2 (configuration not stated)	.	-28%	-15%	.	-22%	2.9µM*
O=C(N=Nc1c(O)[nH]c2ccccc12)c1ccc(CN2CCOCC2)cc1	-1%	-8%	.	-8%	-2%	46%
C=CC[C@@H]1Cc2c(Br)ccc(Br)c2[C@@H](CC=C)N1	?	-10%	-12%	-5%	30%	-11%
CCOc1cccc(-c2nnc3sc(C4CCCCC4)nn23)c1	9.3µM*	.	-1%	.	-18%	10µM*
CCN(CC(=O)NCc1ccc(F)cc1)C(=O)CN1CCN(c2cc(Cl)ccc2C)CC1	?	-13%	-6%	-17%	6.3µM*	?
Nc1ccc2nc(COc3ccccc3)[nH]c2c1	49%	.	-6%	.	4%	7.4µM*
CCCS(=O)(=O)N1CCCC(C(=O)NCCCOCC)C1 (configuration not stated)	-6%	-12%	2%	.	8%	51%
COc1ccc(C(=O)NCc2cccc(Cl)c2)cc1S(=O)(=O)N1CCOCC1	?	.	.	.	?	-5%
O=C(COC(=O)c1ccc(CO)cc1)c1ccc(S(=O)(=O)N2CCCCC2)cc1	?	.	.	.	10%	?
CC(NC=C1C(=O)OC(C)(C)OC1=O)C(=O)O (configuration not stated)	23%	.	.	.	14%	9.3µM*

Source: PubChem BioAssay (National Center for Advancing Translational Sciences (NCATS))
